This is a sample that favours compounds with a hit; in the whole collection about 6% have one here.
D1 antagonist: antagonists of human D1 dopamine receptor | actives 3.2% (n = 360,000) | P21728 | activity change, negative = inhibition, % at 10 µM | HEK293 TREx D1 cells, calcium flux, dopamine EC80; active compounds read low; in the data active = activity change below about -30%; also: % is scaled to controls: 0 for no effect and ±100 for the full control effect
Target sequence (P21728 whole entry, looked up): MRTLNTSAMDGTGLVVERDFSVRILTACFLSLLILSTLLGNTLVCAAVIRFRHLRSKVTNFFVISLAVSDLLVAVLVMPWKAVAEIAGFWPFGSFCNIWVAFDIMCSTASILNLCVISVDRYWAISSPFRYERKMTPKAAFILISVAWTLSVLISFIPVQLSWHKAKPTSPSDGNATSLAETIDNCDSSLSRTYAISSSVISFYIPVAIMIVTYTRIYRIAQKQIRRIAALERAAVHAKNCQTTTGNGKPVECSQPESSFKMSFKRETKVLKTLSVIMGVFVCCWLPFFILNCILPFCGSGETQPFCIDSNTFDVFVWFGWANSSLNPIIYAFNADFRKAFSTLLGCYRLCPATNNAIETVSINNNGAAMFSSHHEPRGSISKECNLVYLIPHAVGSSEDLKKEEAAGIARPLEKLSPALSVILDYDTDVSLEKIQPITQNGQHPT
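Kinetic fluorescence of a calcium dye serves as the read-out. D1-expressing Hek293 Trex cells, induced overnight at 30 C, are exposed to compound for 180 s before an EC80 dopamine addition, then read 180 s further.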
Chronic BCR inh: inhibitors of chronic active B-cell receptor signaling; ABC-DLBCL IkBa-CBG/CBR reporter, luminescence ratio, 4 h; Potency, µM (titrated, usually from 46.1 µM), inactives show at the highest dose activity change, negative = inhibition, hits mostly inhibitors; actives 0.05% (n = 340,000); AID 493014; active = well fitted inhibition curve with a large enough effect in the signal ratio, with a control signal flat, not every such curve was filed as active; inconclusive = small, poorly fitted or top-dose-only effect, or effect the other way, or a change in a side signal; the % refers to the signal ratio;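 also: potency is read from the fitted curve at half-maximal effect; plate controls were basal doxycycline-induced cells for no effect and cells given 10 µM MG132 for full effect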
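Compounds up to 46 uM were incubated four hours with TMD8 cells whose green CBG68 luciferase is fused to IkappaBalpha; red CBR luminescence normalised the signal, and concentration-effect curves were fitted to fusion, red and ratio data.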
DRD3 agonist: activates the human D3 dopamine receptor. actives 0.58% (n = 410,000). D3R DiscoveRx beta-arrestin cells, luminescence, 90 min. AID 652048. P35462. max activation, %; in the data active = max activation above about 30%; also: 0% is about no effect
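Cells at 1500/well, incubated overnight, then treated with pinned compounds (dopamine as control) for 90 min at 37 degrees C. DiscoveRx reagent added for 30 - 60 minutes at room temperature; luminescence read.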
D1 agonist: agonists of human D1 dopamine receptor. HEK293 T-REx D1 cells, calcium flux, agonist mode. activation, % at 2 µM. actives 1% (n = 360,000). AID 504660; in the data active = activation above about 30%; also: 0% is about no effect
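Agonism was scored from calcium flux recorded over 180 s (1 read/s) after pintool compound addition, following a 10-cycle baseline. Cells were inducible force-coupled HEK293 TREx D1, plated overnight at 30 C and loaded with no-wash calcium dye.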
D1 potentiator: enhances dopamine response at the human D1 receptor | P21728 | HEK293 TREx D1 cells, calcium flux, dopamine EC20 potentiation | potentiation, % at 10 µM | actives 0.036% (n = 360,000) | AID 504651; in the data active = potentiation above about 30%; also: 0% is about no effect
DRD3 antagonist: antagonists of human D3 dopamine receptor. P35462. actives 2.5% (n = 360,000). AID 652054. D3R cells, DiscoveRx beta-arrestin luminescence, antagonist mode; active compounds read low. max response, negative = inhibition, %; in the data active = max response below about -50%; inconclusive = no clear call, values can overlap the other calls; also: % is scaled to controls: 0 for no effect and ±100 for the full control effect
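Cells plated overnight at 1500 cells/well, then exposed to library compounds with dopamine controls for 90 minutes at 37 degrees C. DiscoveRx reagent added for 30–60 minutes at room temperature; luminescence read, quantitative HTS format.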
Starred values were filed as active, the others as inactive; ? = inconclusive; . = no result given.

SMILES	D1 antagonist	Chronic BCR inh	DRD3 agonist	D1 agonist	D1 potentiator	DRD3 antagonist
Cc1noc(C)c1C(=O)N1CCC1(C)C(=O)NS(=O)(=O)Cc1cccc(Cl)c1 (stereo not given)	.	.	-16.5	.	.	0.0
COC(=O)c1ccc(/C=C/c2ccc3cccc(OC(C)=O)c3n2)cc1	4.9	?	-15.6	4.6	0.1	-64.2*
O=C(COCc1ccccc1)N[C@@H](Cc1ccc(O)cc1)C(=O)O	-35.6*	-1.7%	10.1	-2.6	-3.0	30.0
Cc1ccc2c(CN3CC(C)CC(C)C3)cc(=O)oc2c1 (stereo not given)	-15.1	3.7%	-2.7	0.6	-7.5	-4.3
CC(C)C(NC(=O)c1ccc(F)cc1)C(=O)N1CCOCC1 (stereo not given)	-5.9	2.7%	0.2	4.6	2.6	30.8
O=C(COC(=O)C1C2CC3OC(=O)C1C3C2)Nc1ccc(F)cc1 (stereo not given)	2.8	-6.7%	1.7	0.2	-5.0	2.9
Cc1ccc(SCCN2CCC(NC(=O)OCc3ccccc3)CCC2=O)cc1 (stereo not given)	-16.7	14.8%	6.4	1.4	-7.2	15.9
O=C(C1CCCN(S(=O)(=O)c2ccc(Br)cc2)C1)N1CCOCC1 (stereo not given)	-52.9*	?	-9.0	5.6	6.0	-18.5
CCN(CC)c1ccc(C=Nc2ccccc2)c(O)c1	-15.3	-0.3%	-2.9	1.2	-8.9	-54.2*
COc1ccc(C)cc1NC(=O)NCCn1nnc2cc(S(=O)(=O)N(C)C)ccc21	10.6	.	5.1	1.2	-0.4	.
CC(=O)n1nc(-c2ccco2)nc1N	4.3	0.3%	7.9	5.0	-2.6	4.1
Cc1ccccc1N1CCN(Cc2cccc(C(=O)O)c2)CC1	1.1	2.4%	-49.1	1.7	-3.6	?
CC1(C)S[C@@H]2[C@H](NC(=O)[C@H](NC(=O)N3CCN(S(C)(=O)=O)C3=O)c3ccccc3)C(=O)N2[C@H]1C(=O)O	.	.	7.8	.	.	.
CC1CCN(C(=O)c2[nH]cnc2C(=O)N[C@@H](C)C(=O)OC(C)(C)C)CC1	0.4	0.4%	-4.3	0.1	1.9	-52.3*
O=[N+]([O-])c1cc(S(=O)(=O)N2CCCC2)ccc1OCc1ccccc1	-6.6	?	-17.3	22.3	-0.2	?
O=C(CC1Oc2ccccc2NC1=O)NC1CCCC1 (stereo not given)	-40.1*	?	-0.6	0.1	-4.2	9.4
CCOC(=O)C1=C(C)NC(=O)NC1c1ccc([N+](=O)[O-])o1 (stereo not given)	4.5	2.6%	-1.9	1.7	-0.3	3.2
Cc1ccc(S(=O)(=O)c2ccc([N+](=O)[O-])o2)cc1	.	.	-37.7	.	.	-111.1*
CCC1CC(C(=O)O)CC(=O)N1 (stereo not given)	.	.	3.1	.	.	9.1
COc1ccc(C(NC(=O)c2cccc(F)c2)c2ccccc2)cc1 (stereo not given)	-31.1*	2.5%	-5.0	11.6	-5.8	6.1
O=C(OCC(=O)N1CCN(C(=O)c2ccco2)CC1)c1ccc(S(=O)(=O)N2CCCCC2)cc1	-57.5*	?	1.0	6.5	-15.7	35.9
c1ccc(CN2CCC3(CCCc4ccccc43)CC2)cc1	-48.6*	-0.4%	-90.6	0.7	-6.0	-104.8*
Clc1cccc(-n2ncc3c(N4CCN(Cc5ccccc5)CC4)ncnc32)c1	-3.1	?	8.3	-4.4	-1.0	.
Cc1oc2ncn(C)c(=O)c2c1C(=O)NC(C)c1ccccc1 (stereo not given)	-10.8	.	5.8	0.9	5.3	.
O=C(Cc1ccc(Cl)cc1Cl)Nc1ccc(OC(F)F)c(Cl)c1	-24.4	?	5.9	14.0	-1.4	8.6
SMILES	D1 antagonist	Chronic BCR inh	DRD3 agonist	D1 agonist	D1 potentiator	DRD3 antagonist
Cn1c2c(c(=O)n(C)c1=O)C(c1ccccc1OC(F)F)C1=C(CCCC1=O)N2 (stereo not given)	-36.4*	-3.1%	0.7	10.2	-3.8	-15.3
Fc1ccc2[nH]c3c(N4CCc5ccccc5C4)ncnc3c2c1	-35.3*	?	11.7	15.9	-12.0	22.8
CCOc1cc(CNCCO)cc(Br)c1OCc1cccs1	0.1	?	-4.0	33.8*	-2.3	-13.8
Cc1ccc(N2CC(C(=O)Nc3ccccc3N3CCCC3)CC2=O)cc1 (stereo not given)	-29.5	-3.4%	-19.6	0.5	3.8	7.0
Cc1csc2c(NC3CCN(Cc4ccccc4)CC3)ncnc12	-36.8*	0.7%	-20.5	10.9	-9.2	-81.3*
CCc1c(C)nc2c(-c3ccccc3)c(C)[nH]n2c1=O	11.8	-4.4%	-10.1	-0.2	-4.9	-21.3
CN1CCN(C(=O)c2cccc(COc3cc(Cl)ccc3Cl)c2)CC1	-42.9*	?	-48.6	1.9	-13.6	-6.6
O=C(C[n+]1cc(-c2ccc(Br)cc2)n2c1CCCCC2)c1ccccc1	10.0	1.5%	-12.6	0.4	8.4	-24.2
O=C(CSc1ncccn1)n1c2c(c3ccccc31)CCCC2	-42.5*	?	-7.5	6.0	0.3	-9.7
Cc1cc(C)c(C(=O)OCC(=O)Nc2cccc(S(=O)(=O)N3CCCCC3)c2)c(C)c1	0.3	-19.6%	4.8	36.9*	3.0	13.4
CCCOC(=O)c1cc(O)c(O)c(O)c1	.	.	10.0	.	.	.
CC(C)CNC(=O)C1(C)CCCCCN1C(=O)c1cc(C#N)cs1 (stereo not given)	.	.	6.4	.	.	-0.3
CCCCNC(=S)Nc1ccc(SC(F)F)cc1	-41.9*	0.9%	-6.6	16.7	-7.7	?
Cc1[nH]c2ccccc2c1C(=O)C(=O)N1CCN(c2cccc(Cl)c2)CC1	-37.8*	-8.6%	-1.8	4.3	0.8	14.5
N#Cc1ccc(Cl)cc1NC(=O)COC(=O)[C@H](CCC(N)=O)NC(=O)c1ccc(F)cc1	-31.9*	0.3%	-10.1	2.2	0.7	0.0
Cc1nc(Nc2ccc(Cl)c(Cl)c2)sc1C(=O)Nc1ccccc1	-51.6*	?	4.4	6.3	-8.0	4.2
COC(c1ccccc1)(c1ccccc1)[C@H](Oc1nc(C)cc(C)n1)C(=O)O	.	.	8.1	.	.	.
CCOC(=O)c1cc(C#N)c(Oc2ccc(F)cc2)nc1-c1ccccc1	-34.7*	?	0.9	7.8	-1.6	47.5
O=C(c1nc[nH]c1C(=O)N1CCc2ccccc2C1)N1CCc2ccccc2C1	-66.3*	4.1%	141.9*	0.5	-1.7	36.1
O=C(NCc1cccc(Br)c1)c1cccn1-c1nnc(N2CCCCC2)s1	13.1	.	-16.0	1.8	2.5	.

Screens as filed in PubChem.
